# From PubChem
# Only some compounds are listed: those with a hit (about 1.6% of all), similar ones and a draw of the others.
# KCNQ2 enhance: enhances the rat KCNQ2 potassium channel; CHO-K1 KCNQ2, FluxOR thallium flux fluorescence; active compounds read high; B-score at 10 µM; 310,000 compounds, 0.54% hits; AID 2239;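 active = fluorescence ratio B-score at least 3 SD of library B-scores, with initial fluorescence B-score within 3 of them, cut at about 5.3 in these data; same plate scores as AID 2156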;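 also: B-score of peak minus minimum over baseline fluorescence ratio after K+ and Tl+ stimulus; positive B-score means potentiation of KCNQ2 with more thallium influx and brighter signal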
# Target sequence (O88943 whole entry, looked up): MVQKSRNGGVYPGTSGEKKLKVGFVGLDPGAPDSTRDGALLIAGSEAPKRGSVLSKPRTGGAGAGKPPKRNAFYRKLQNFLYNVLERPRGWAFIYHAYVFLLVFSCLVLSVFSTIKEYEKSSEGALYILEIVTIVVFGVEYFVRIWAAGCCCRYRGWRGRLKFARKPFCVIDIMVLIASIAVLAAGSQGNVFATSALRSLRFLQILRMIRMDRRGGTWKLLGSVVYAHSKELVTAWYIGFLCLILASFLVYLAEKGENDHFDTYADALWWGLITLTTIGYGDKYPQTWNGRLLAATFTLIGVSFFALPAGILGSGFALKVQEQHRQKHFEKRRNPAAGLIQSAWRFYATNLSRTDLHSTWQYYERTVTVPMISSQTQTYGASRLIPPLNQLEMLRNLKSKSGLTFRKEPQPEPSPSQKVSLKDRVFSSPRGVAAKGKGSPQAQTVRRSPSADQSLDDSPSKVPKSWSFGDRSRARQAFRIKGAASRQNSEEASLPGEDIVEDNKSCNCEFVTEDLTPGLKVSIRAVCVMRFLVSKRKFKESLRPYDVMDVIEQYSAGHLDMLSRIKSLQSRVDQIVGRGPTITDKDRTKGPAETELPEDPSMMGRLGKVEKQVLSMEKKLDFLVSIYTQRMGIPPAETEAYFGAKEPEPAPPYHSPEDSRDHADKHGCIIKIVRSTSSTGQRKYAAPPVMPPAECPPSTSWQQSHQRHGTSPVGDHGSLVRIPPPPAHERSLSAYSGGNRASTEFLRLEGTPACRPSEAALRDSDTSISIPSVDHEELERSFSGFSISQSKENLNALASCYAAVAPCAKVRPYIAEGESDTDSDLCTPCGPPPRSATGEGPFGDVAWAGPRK
# KCNQ2 block: blocks the rat KCNQ2 potassium channel. CHO-K1 KCNQ2, FluxOR thallium flux, 20 min; active compounds read low. B-score at 10 µM. 310,000 compounds, 1.1% hits. AID 2156;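 active = fluorescence ratio B-score at most minus 3 library SDs, with starting brightness B-score within 2 library SDs, cut at about -5.5 in these data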
# The depositor's hits bear a star; i = inactive; nt = no result given.
SMILES,KCNQ2 enhance,KCNQ2 block
Cc1cccc(OCC(=O)O/N=C(\N)c2ccncc2)c1,nt,i
O=C(c1ccccn1)N(Cc1ccco1)C1(C(=O)NC2CCCC2)CCCCC1,nt,i
CCOC(=O)C1=C(C)NC(C)=C(C(=O)OC)C1c1cccc(Cl)c1Cl (centres undefined),-7.53,-7.53*
CN(Cc1c(C(=O)N(C)Cc2ccccc2)nc2ccccn12)CC1Cc2ccccc2O1 (centres undefined),nt,i
COC(=O)Cc1ccc(OC(=O)c2cccc(S(=O)(=O)N3CCN(C)CC3)c2)cc1,nt,i
CCn1c(CNC(=O)c2ccccc2F)nnc1SCc1nc2ccccc2c(=O)[nH]1,0.7,i
COC(=O)c1ccc(C(=O)OC)c(NC(=O)COC(=O)C2CCC(C(C)(C)C)CC2)c1 (centres undefined),-5.9,-5.9*
Cc1cc(Cl)c(OCCCNCc2ccccc2)c(Br)c1,nt,i
CCOC(=O)/C(C(=O)Nc1ccc(Cl)cc1Cl)=C1/NC(C)(C)Cc2ccccc21,-6.3,-6.3*
CCCC1S/C(=N/N=C/c2ccc(OC)cc2)N(Cc2ccccc2)C1=O (centres undefined),-6.15,-6.15*
CCn1nc(C)c(NC(=O)CC23CC4CC(CC(C4)C2)C3)c1C,21.2*,i
CN1CCN(C2Cc3cc(Cl)ccc3Sc3cc(F)ccc32)CC1 (centres undefined),-6.89,-6.89*
CC1CC(C)CN(c2ccc(C(=O)NCc3ccc4c(c3)OCO4)cc2[N+](=O)[O-])C1 (centres undefined),8.9*,i
Cc1cc(SCC(=O)Nc2c(C)n(C)n(-c3ccccc3)c2=O)nc2ccccc12,0.23,i
CCCCOC(=O)CSC1=C(C#N)C(c2ccccc2OCC)C(C#N)C(=O)N1 (centres undefined),7.13*,i
NC(=O)NC(=O)COC(=O)CNS(=O)(=O)c1ccc(F)c(F)c1F,nt,i
Cc1nc(C(=O)Nc2ccc(Cl)cc2Cl)nn1-c1cc(OC(C)C)c(Cl)cc1Cl,nt,i
CCCCCCOC(=O)C(C#N)c1nc2ccccc2nc1N1CCN(C)CC1 (centres undefined),-5.68,-5.68*
CC(C)C1=NN(C(=O)c2ccccc2)C(O)(C(C)(C)C)C1 (centres undefined),7.11*,i
COc1ccc(OCCNS(=O)(=O)c2ccc3oc4ccccc4c3c2)cc1,0.01,i
Cc1cccc(C(=O)Nc2ccc(O)c3c(=O)cc(-c4ccccc4Cl)oc23)c1,nt,i
CCCc1cc(C(=O)N2CCCN(C)CC2)cs1,1.61,i
Nc1nc(Cl)cc(Nc2ccccc2Cl)n1,3.42,i
CCOC(=O)Cn1c(=NC(=O)CSC(C)=O)sc2cc(OC)ccc21,nt,i
Cc1ccc(S(=O)(=O)N(C)/N=C2/C(=O)N(CC(=O)O)c3ccccc32)cc1,nt,i
SMILES,KCNQ2 enhance,KCNQ2 block
Cc1ccccc1OCCC(=O)N1CCN(S(=O)(=O)c2ccc(Cl)cc2)CC1,nt,i
CCOc1ccccc1NC(=O)c1cc(CC(C)C)oc1C,-6.16,-6.16*
Cc1ccnc(N2CCCC(C(=O)Nc3cccc(C)c3C)C2)n1 (centres undefined),0.82,i
COc1ccc(NC(=O)CC2CCCC2)cc1S(=O)(=O)N1CCCCC1,1.65,i
O=C(c1cc2c(s1)-c1ccccc1OC2)N1CCc2ccccc2C1,-5.57,-5.57*
COc1ccc(S(=O)(=O)Nc2cc3c4c(oc3c3ccccc23)CC(C)(C)CC4=O)cc1,-6.45,-6.45*
Cc1ccc(NC(=O)CSc2ncc3ccccn23)cc1,1.66,i
C=CCn1c(=O)c(C(=O)NCc2ccc(Cl)cc2)c(O)c2ccccc21,-5.98,-5.98*
CC1(C)C2CCC1(C)C(NCC(O)COc1ccc(C#N)cc1)C2 (centres undefined),nt,i
S=C(NCc1ccccc1)Nc1cccc2ccccc12,1.55,i
Cc1ccc(NS(=O)(=O)c2ccc(-c3cnc(C4CC4)o3)cc2)c(C)c1,-5.69,-5.69*
CCN(CC)S(=O)(=O)c1ccc(C(=O)NCC(c2ccc(OC)cc2)N2CCOCC2)cc1 (centres undefined),1.29,i
CN(C)c1cccc(NC(=O)c2cccc3ccccc23)c1,nt,i
O=C(CNC(=O)c1cnccc1C(F)(F)F)c1cccc(Cl)c1,nt,i
CC1(C)CC(N2CCCC2)=CC(=[N+]2CCCCCC2)C1,1.24,i
Cc1cccc(/C=N/NC(=O)c2c(-c3ccccc3)noc2C)c1O,nt,i
COc1cccc(NC(=O)C(C)SCc2ccccc2)c1 (centres undefined),0.63,i
COc1ccc(Cn2ccnc2SCC(=O)Nc2ccccc2F)cc1,nt,i
O=C1CC(=C(c2ccccc2)c2ccccc2)C(=O)N1CCCN1CCN(c2cccc(Cl)c2)CC1,nt,i
CCN(CC)CCCN(C(=O)c1cccc(C)c1)c1nc(-c2ccc(OC)cc2)cs1,nt,i
O=C(NCc1ccccn1)c1ccc2nc(C3CCCCC3)oc2c1,1.37,i
CCn1c2c(c(=N)c3c1CCC3)CCCC2,0.8,i
CCCCn1c(N)c(N(CCOC)C(=O)c2cccc(S(=O)(=O)N(CC)c3ccccc3)c2)c(=O)[nH]c1=O,0.22,i
CC(C)(C)n1nnnc1C(c1cccs1)N(Cc1cccnc1)Cc1ccccc1Cl (centres undefined),-6.18,-6.18*
N#C/C(=C\c1cc(Cl)cc(Cl)c1O)C(=O)NC1CCCCC1,-5.68,-5.68*
SMILES,KCNQ2 enhance,KCNQ2 block
Cc1ccc(C(=O)Nc2nc(-c3ccccc3)c(-c3ccccc3)o2)cc1,8.4*,i
c1ccc(Nc2nc(NCC3CCCO3)c3ccccc3n2)cc1 (centres undefined),nt,i
O=C(Oc1ccc(C(=S)N2CCOCC2)cc1)c1ccccc1[N+](=O)[O-],nt,i
O=C(O)c1ccc(S(=O)(=O)N2CCCc3ccccc32)cc1,nt,i
CCN(CC(=O)NCc1ccc(Cl)cc1)C(=O)c1ccc(C#N)cc1,nt,i
CC1CCN(c2nc3ccccc3nc2C(C#N)C(=O)OC2CCCCC2)CC1 (centres undefined),nt,i
Cc1ccc(S(=O)(=O)NC2CC(C)(C)NC(C)(C)C2)cc1C,nt,i
C=CCc1c(NCCO)nc(C)[nH]c1=O,nt,i
O=C(CSc1nc2c(oc3ccccc32)c(=O)n1CC1CCCO1)NCc1ccc(F)cc1 (centres undefined),0.61,i
COc1cc(CNCCc2ccccc2F)ccc1OCc1ccc(Cl)nc1,0.04,i
CC(C)(C)c1cc(C(=O)Nc2ccc(F)cc2)n(Cc2ccc(F)cc2)n1,-5.94,-5.94*
Cc1ccc(S(=O)(=O)N2CCN(CC(=O)NC3CCCc4ccccc43)CC2)cc1C (centres undefined),-7.01,-7.01*
COc1ccc(NC(=O)CN(C)C(=O)c2cc(-c3ccc(OC)cc3)nc3ccccc23)cc1,0.28,i
COc1cccc(C(=O)NC(C)c2ccc(-c3ccccc3)cc2)c1OC (centres undefined),-5.96,-5.96*
CS(=O)(=O)NCCSc1cc(C(F)(F)F)nc2ccccc12,nt,i
Cc1ccc(-c2nnn(CC(=O)N(CCN3CCOCC3)C(C(=O)NC(C)(C)C)c3ccc(C)o3)n2)cc1 (centres undefined),-6.05,-6.05*
